Screening results (PubChem)
Compounds with a hit are over-represented: about 1.6% of the library has one in this group of screens.
gsp antag – gsp mutant antagonism; hit rate 0.4% among 340,000; Potency, µM (top dose mostly 76.9 µM), for inactives: top-dose activity change, negative = inhibition, usual class: inhibitors; gsp-mutant cells, cAMP HTRF, 30 min; calls by dose curve; cell line not stated here;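 further: intracellular cAMP measured with PDE inhibitor Ro 20-1724 present during compound exposure; on the % scale 0 is the no-effect control and ±100 the full control effect; nearly all actives have a fitted effect of over 65% in size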
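HTRF cAMP read-out (cAMP-d2 plus anti-cAMP antibody-K in lysis buffer, 30 min RT). Before lysis, cells are exposed to compounds with […] for 30 min at 37C in DPBS containing Ca/Mg, BSA and Tween 20.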
Mito fusion act – inhibitors of mitochondrial division or activators of mitochondrial fusion; S. cerevisiae fusion-defective mutant growth rescue, CellTiterGlo 48 h; AID 485298; Potency, µM (series often up to 46.1 µM), for the others: at the top dose growth rescue (activation), most hits filed as activators; hit rate 0.23% among 320,000; further: % of control where 0% means no effect; nearly all actives have a fitted effect of over 45% in size
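Yeast fusion mutant, YPEG (non-fermentable carbon), compound, 48 h at 37C non-permissive; CellTiterGlo added, 10 min RT, luminescence read. Rescued growth = division inhibition.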
FUS yeast rescue – rescues growth of FUS-expressing yeast; Potency, µM (top dose mostly 76.6 µM), most hits filed as activators; S. cerevisiae FUS-expressing, growth rescue, OD600, 24 h; AID 1347120; hit rate 0.24% among 390,000;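 further: plate controls were DMSO vehicle for no effect and reference control for full effect; nearly all actives have a fitted effect of over 55% in size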
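Cultures pregrown in 2.5% raffinose medium are shifted to minimal medium containing 2% galactose to express toxic FUS. Compounds are tested at several concentrations. After 24hr at 30C, growth is quantified at 600 nm absorbance.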
12-LOX inh – blocks human arachidonate 12S-lipoxygenase; hit rate 1.1% among 580,000; Potency, µM (doses to about 108 µM), inactives show at the highest dose activity change, negative = inhibition, hits mostly inhibitors; purified 12hLO, xylenol orange hydroperoxide absorbance; further: on the % scale 0 is the no-effect control and ±100 the full control effect
Target sequence (P18054 whole entry, looked up): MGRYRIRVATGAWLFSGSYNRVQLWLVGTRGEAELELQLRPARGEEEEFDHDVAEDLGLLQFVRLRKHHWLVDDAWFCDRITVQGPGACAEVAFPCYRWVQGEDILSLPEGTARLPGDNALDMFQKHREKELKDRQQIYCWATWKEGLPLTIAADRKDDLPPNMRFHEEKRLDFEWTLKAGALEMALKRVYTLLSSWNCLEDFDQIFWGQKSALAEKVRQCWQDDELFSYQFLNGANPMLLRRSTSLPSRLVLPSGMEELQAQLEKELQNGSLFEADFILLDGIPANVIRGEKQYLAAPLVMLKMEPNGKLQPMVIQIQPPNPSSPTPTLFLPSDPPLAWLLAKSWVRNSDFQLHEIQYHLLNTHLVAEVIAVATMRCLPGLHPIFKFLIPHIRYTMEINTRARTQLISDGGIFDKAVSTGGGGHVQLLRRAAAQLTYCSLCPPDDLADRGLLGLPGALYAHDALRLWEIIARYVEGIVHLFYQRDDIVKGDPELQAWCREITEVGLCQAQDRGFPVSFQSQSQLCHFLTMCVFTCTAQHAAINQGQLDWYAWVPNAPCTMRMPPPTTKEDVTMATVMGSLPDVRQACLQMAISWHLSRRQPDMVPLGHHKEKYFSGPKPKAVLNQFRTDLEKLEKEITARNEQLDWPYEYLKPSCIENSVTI
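Hydroperoxide product was detected by ferrous iron/xylenol orange as the 573 to 405 nm absorbance ratio. Arachidonic acid at 40 uM (final) was turned over for 30 min at room temperature by 150 nM human 12hLO, pH 7.0 Hepes buffer, after 15 min compound preincubation.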
gsp ag – agonists of gsp mutant (McCune-Albright syndrome); Potency, µM (doses to about 76.9 µM), without a hit: top-dose activation (cAMP increase), usual class: activators; gsp mutant cells, cAMP HTRF, 30 min; hit rate 0.13% among 340,000; active means well fitted activation curve with a large enough effect; inconclusive means small, poorly fitted or top-dose-only effect, or another doubt; inactive means no such curve, though single readings can be large or run the other way; cell line not stated here;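 further: phosphodiesterase inhibitor Ro 20-1724 added with compounds to block cAMP breakdown; nearly all actives have a fitted effect of over 60% in size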
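Cells stably selected in G418 were plated at 2000/well, grown 16-24 hr, then given compounds in DMSO with the PDE inhibitor […] (300 uM solution added) for 30 min at 37C; cAMP was read by HTRF.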
* hit, by the source's call; i = inactive; ? = inconclusive; · = not tested or not shown; ! = not active in a repeat; [ ] = remark or other dose. Unless noted, the call rests on the fitted dose curve; in most records, active means well fitted curve in the direction sought with a large enough effect; inconclusive means small, poorly fitted or top-dose-only effect, or another doubt; inactive means no such curve, though single readings can be large; an effect the other way counts as inactive or inconclusive. Potency means the concentration at half of the fitted maximal effect.

SMILES | gsp antag | Mito fusion act | FUS yeast rescue | 12-LOX inh | gsp ag
NS(=O)(=O)c1ccc(NC(=S)Nc2ccc(S(=O)(=O)N3CCCC3)cc2)cc1 | 8% | -6% | i | 5% | 21%
Cc1nc2ccccc2cc1C(=O)O | 6% | -2% | i | 7.9µM*! | 0%
CSc1ccc(/C=N/Nc2cccc(Cl)c2)cc1 | · | · | · | 1.4µM* | ·
Cc1ccc(C(=O)NC2CCN(c3cc(-c4ccc(F)cc4)[nH]n3)C2)cc1C (configuration not stated) | · | · | · | 1% | ·
Cc1ccc2c(c1)C(c1ccc(F)cc1)N(C(=O)COc1ccc(Cl)cc1Cl)CC(=O)N2 (configuration not stated) | · | · | ? | -24% | ·
Oc1c(I)cc(I)c2cccnc12 | 6% | 26% | i | 32µM*! | ·
CC(C)c1ccccc1NC(=O)COC(=O)c1ccc2ccccc2n1 | · | · | · | -60% | ·
C/C(=N\NC(=O)c1ccc(-c2ccccc2)cc1)C1C(=O)c2ccccc2C1=O | 28µM* | -1% | i | 0% | 3%
Cc1ccc(-c2cc(C(=O)Nc3cccc(C#N)c3)c3ccccc3n2)o1 | · | · | · | 7.1µM* | ·
COc1ccc(C2NC(=S)NC3=C2CCc2cc(OC)ccc23)cc1 (configuration not stated) | -9% | 2% | ? | 28µM* | -17%
Cc1[nH]n(-c2ccccc2)c(=O)c1/C=N/Nc1nncc(-c2ccccc2)n1 | -12% | -7% | i | 16µM* | -18%
CCN(CCCNC(=O)C1CCCCC(=O)N1C)c1ccccc1 (configuration not stated) | · | · | · | 8% | ·
CCCCC[C@@H]1C=C(C(=O)O)[C@H](c2ccc(CC)cc2)N1S(=O)(=O)c1ccc(C)cc1 | 6% | · | i | -111% | ·
Cc1nc(SCCO)c([N+](=O)[O-])[nH]1 | -12% | -1% | i | 25µM* | 12%[15.4 µM]
N#CC1=C(S)N(c2ccc(F)cc2)C(c2ccco2)NC1=O (configuration not stated) | -2% | -5% | i | 45µM* | 19%[15.4 µM]
COc1ccc(NC(=O)C2=CC(c3ccc(C)cc3)=NS(=O)(=O)N2C)cc1OC | -25% | 7% | i | 0% | -33%
O=C(CCC(=O)N1CCN(c2ccc(F)cc2)CC1)N1CCN(c2ccc(F)cc2)CC1 | -17% | 6% | i | 1.8µM* | 5%
CN(Cc1c(O)ccc2c1oc(=O)c1ccccc12)C1CCCCC1 | 2% | 14% | i | 0.89µM* | ?
CCCCc1[nH]nc2c1C1(C(=O)Nc3ccc(F)cc31)C(C#N)=C(N)O2 (configuration not stated) | · | · | · | 1% | ·
Cc1c(Cl)cccc1NC(=O)N1CCN(C2=Nc3ccccc3Oc3ccccc32)CC1 | · | · | · | 8% | ·
CN(NC(=O)c1ccc2c(c1)OCC(=O)N2)c1ccccc1 | · | · | · | -9% | ·
COc1ccc(/C(C)=N/Nc2ccc(C(=O)O)cc2)c(OC)c1 | 4% | 0% | i | -7% | 3%[15.4 µM]
CC(=O)c1ccc(N2CCN(C(=O)c3cn(-c4ccccc4)nc3-c3cccnc3)CC2)cc1 | · | · | · | 89% | ·
COC(=O)C(Cc1ccccc1)NC(=O)c1cc(=O)[nH]c2ccccc12 (configuration not stated) | · | 24% | i | -17% | -14%[15.4 µM]
Cc1ccc(N=CC=C2OC(C)(C)C(C)(C)O2)cc1 | -22% | 1% | · | 35µM* | -21%
SMILES | gsp antag | Mito fusion act | FUS yeast rescue | 12-LOX inh | gsp ag
CCN(CC)c1nc2ccccc2nc1C(=O)Nc1cc(C)cc(C)c1 | · | · | · | -14% | ·
COc1ccc(Nc2nc(NCC(C)O)nc3c2cnn3-c2ccccc2)cc1 (configuration not stated) | · | · | · | 4% | ·
CC(SC1=NS(=O)(=O)c2ccccc21)C(=O)O (configuration not stated) | · | · | · | 0.71µM* | ·
Cc1ccsc1C(=O)NNC(=O)c1ccc(NS(=O)(=O)c2cccs2)cc1 | 11µM* | -8% | i | -10% | -58%
O=S(=O)(c1ccccc1)c1nc(Nc2cccc(O)c2)sc1Cl | 8% | -4% | · | 35µM* | -3%
Cc1ccc(N2C(=O)/C(=C/c3ccco3)SC2=S)cc1 | 9% | -2% | i | 18µM* | 12%[15.4 µM]
COc1ccc(CN(CCC(c2ccccc2)c2ccco2)C(=O)c2ccco2)cc1 (configuration not stated) | -20% | 17% | i | 50µM* | -7%
CC(C)(C)CC(=O)N1CCN2C(=O)c3cc(-c4ccccc4)ccc3NC(=O)[C@H]2C1 | · | · | · | 6%[176 µM] | ·
CCN(CC)S(=O)(=O)c1ccc(CNC(=O)c2ccccc2OCc2cn3ccccc3n2)cc1 | · | · | · | 8% | ·
CCc1nnc(NS(=O)(=O)c2ccc(NC(=S)NC(=O)c3ccccc3)cc2)s1 | -21% | 1% | · | 7.9µM* | -4%
C(=N\Nc1ccccc1)/c1ccc(N2CCOCC2)cc1 | -6% | -8% | i | 14µM* | 8%
O=C(NCc1ccc2c(c1)OCO2)c1cc2ccccc2[nH]1 | · | · | · | 19% | ·
COc1ccc(-c2nn(C)c(=O)c3ccccc23)cc1NC(=O)c1ccccc1 | · | · | · | -2% | ·
CCOc1ccc(NC(=S)Nc2ccc(OC)cc2)cc1 | 2% | -15% | i | ? | 1%[15.4 µM]
C=CCc1cc(OC)ccc1OCC(O)CN1CCN(c2ccc(OC)cc2)CC1 (configuration not stated) | -5% | -2% | i | 35µM*! | -13%
CCN(Cc1ccccc1)c1ccc(/C=N/NC(=S)NC(C)C)cc1 | 5% | -14% | i | 45µM* | -29%
Cc1ccc(Nc2n[nH]c(C)c2[N+](=O)[O-])c(C)c1 | -28% | 10µM* | i | 4% | -66%
CC(C)(C)NC(=O)c1ccccc1-c1ccccc1C(=O)NC(C)(C)C | · | · | · | 11% | ·
Cc1cccc(N2CCN(CC(O)COc3ccc4ccccc4c3)CC2)c1 (configuration not stated) | -9% | · | i | 1% | ?
CN(C)CCN(Cc1ccc(Cl)cc1)c1ccccn1 | 9% | -5% | i | -24% | ·
CC1=CCC(C(C)C)=CC1 | · | · | · | 7%[176 µM] | ·
CC(=O)Nc1nc(CC(C)C)cc(-c2ccccc2)c1C#N | -15% | 6% | i | 0% | 6%
Cc1nn(C)c(C)c1NC(=O)COc1ccc(Cl)cc1 | 3% | -1% | i | 33% | -4%
CCOC(=O)c1ccc(NC(=O)c2ncoc2-c2ccc(OC)c(OC)c2)cc1 | · | · | · | 14% | ·
O=C(Nc1cccc2cccnc12)c1cccc(Cl)c1Cl | · | · | · | 2% | ·
O=C1OC2(c3ccccc31)c1ccccc1-c1ccccc12 | 2% | · | i | 13% | 24%[15.4 µM]
NC1CCc2nn(CC(=O)NCc3ccc4c(c3)OCO4)c(=O)n2CC1 (configuration not stated) | · | · | · | 50µM* | ·
CCNC(=O)c1cc(-c2ccc(OC)cc2OC)nc2ccccc12 | · | · | · | 8.9µM* | ·
